Data published in PubChem BioAssay (NCI).
The panel holds about 83,000 compounds, 20% with a hit somewhere; the sample as a whole holds those more often.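 Step 1: grow cells in 96-well plates. Step 2: add test compound at a single concentration. Step 3: incubate 48 h. Step 4: record percent growth.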 Values without a mark were called inactive. Active and inactive are the calls of the source. Rule for the calls: active = growth percent below 10; inactive = the rest.

How the values were obtained:
Assay in all cases: NCI-60 one-dose screen, 48 h (100 = growth as untreated, 0 = no growth, -100 = all killed)
Settings in all cases: 10 µM unless noted
[1] = system: NCI-H23 lung
[2] = system: NCI-H226 lung
[3] = system: NCI-H322M lung
[4] = system: HOP-62 NSCLC
[5] = system: NCI-H460 lung
[6] = system: HOP-92 NSCLC
[7] = system: NCI-H522 lung
[8] = system: A549/ATCC NSCLC
[9] = system: 786-0 renal
[10] = system: COLO 205 colon

SMILES | growth [1] | growth [2] | growth [3] | growth [4] | growth [5] | growth [6] | growth [7] | growth [8] | growth [9] | growth [10]
CNC(=O)CCN1CCN(CC/C=C2\c3ccccc3Sc3ccc(Cl)cc32)CC1 | 91% | 121% | 74.8% | 102% | 92.6% | -4.86% (active) | 85% | -27.4% (active) | 75.9% | 85.8%
O=C1Nc2ccccc2/C1=C/c1cn(C(=O)c2ccc(Cl)cc2)c2ccccc12 | 90.8% | 92.3% | 127% | 111% | 107% | 99.3% | 85.6% | 101% | 111% | 58.2%
CCCCCS(=O)(=O)Nc1ccc(C(=O)O)cc1 | 102% | 98.9% | 97.3% | 98.2% | 104% | 105% | 75.4% | 87.4% | 102% | 104%
C=CC(=O)Nc1cccc(Oc2nccc(Nc3nnc(C4CC4)s3)n2)c1 | 97.1% | 101% | 105% | 110% | 95.6% | 66.1% | 86.8% | 103% | 86.6% | 107%
C=CCOC1=CC(=O)c2ccccc2C1=O | 50.6% | 100% | 91.6% | 95.6% | 105% | 114% | 74% | 91.4% | 102% | 110%
COc1ccc(Cl)cc1NC(=O)C(Br)C(Br)C(=O)O (stereo not given) | 67% | 70.9% | 61.5% | 56.6% | 111% | 53.5% | -43.5% (active) | 115% | 102% | 105%
COC1=CC(=O)C[C@@H](C)[C@]12Oc1c(Cl)c(OC)cc(OC)c1C2=O | 93.5% | 99.9% | 105% | 88.3% | 110% | 89.4% | 80.5% | 97.5% | 99.2% | 106%
C[C@H]1[C@H]2[C@H]3CC[C@@H]4[C@@]5(C)C/C(=C/c6cccnc6)C(=O)C(C)(C)[C@@H]5CC[C@@]4(C)[C@]3(C)CC[C@]23CO[C@]1(C)[C@@H](C(=O)/C=C\c1cccnc1)C3 | -48.7% (active) | -13.5% (active) | 46.4% | -13.6% (active) | -45.3% (active) | -20% (active) | -34.4% (active) | -24.6% (active) | -39% (active) | -56.8% (active)
Fc1cnc(NC2CC2)nc1-c1cnc2ccc(N3CCOCC3)cn12 | -7.34% (active) | 0.213% (active) | 4.31% (active) | 9.8% (active) | 4.3% (active) | 1.51% (active) | -18.5% (active) | 3.21% (active) | 11.2% | -22.1% (active)
O=C(CC(SCc1ccccc1)c1ccccc1)c1ccccc1 (stereo not given) | 84.6% | 87.6% | 97.1% | 91.7% | 103% | 80.1% | 111% | 101% | 84% | 94.3%
CN1CCN(C(=O)c2c3c(n4ccccc24)C(=O)c2ncccc2C3=O)CC1 | 26.8% | 69.5% | 47.2% | 27.3% | 16.4% | 85.4% | 51.7% | 51.3% | 56.3% | 78.2%
Cc1ccc(-c2cc3c(cc2O)C2CCCCC2(N2CCOCC2)O3)cc1 (stereo not given) | 94.8% | 108% | 101% | 110% | 103% | 85.7% | 82.7% | 96.1% | 108% | 113%
COc1cc(-c2nn(-c3ccccc3)cc2-c2ccnc(NCCNS(=O)(=O)c3ccc(Cl)cc3)n2)ccc1Cl | 47.4% | 30.8% | 68.8% | 48% | 19% | 48.8% | 42.2% | 13.3% | 28.9% | 17.2%
Cc1ccc(N2CCN(C(=S)c3cccs3)CC2)cc1 | 104% | 94.9% | 107% | 105% | 109% | 74.8% | 82.6% | 92.5% | 90.3% | 112%
COC(=O)c1ccc(C2Nc3ccc(S(=O)(=O)Nc4ccc(C)c(C)c4)cc3C3OCCC23)cc1 (stereo not given) | 59.5% | 85.9% | 96% | 87.3% | 86% | 66% | 52.6% | 78.8% | 93.9% | 94%
Cc1cccc(NC(=O)N/C(N)=N/c2nc(C)c(C)s2)c1 | 61.9% | 71.3% | 82.7% | 55.3% | 20.2% | 67.5% | 24.2% | 42.6% | 83.1% | 36%
COc1cccc(-c2nc3sccn3c2-c2ccnc(NCCNS(=O)(=O)c3ccc(C(F)(F)F)cc3)c2)c1 | 53.7% | 34.8% | 72.3% | 62% | 35.6% | 34.4% | 55.7% | 38.1% | 51.6% | 28.5%
COc1cccc(-c2nn(-c3ccccc3)cc2-c2ccnc(NCCNC(=O)Nc3ccc(Cl)c(Cl)c3)c2)c1 | 19.7% | 50.5% | 48.1% | 5.85% (active) | 2.74% (active) | -1.01% (active) | -14.9% (active) | -18.3% (active) | -41.1% (active) | -37.4% (active)
CCCCCCCC/C=C\CCCCCCCCOc1ccccc1CC(=O)NCC[N+](C)(C)C | 65.5% | 52.3% | 96.6% | 37% | 23.8% | 61.3% | 51.1% | 71.4% | 50.5% | -7.71% (active)
CCN(CC)CCCC(C)Nc1c2ccc(Cl)cc2nc2ccc(O)cc12 (stereo not given) | 46.2% | 39.4% | 38% | 42.1% | 14.7% | 50.3% | 37% | 24.4% | 22.3% | -16.4% (active)
Cn1cc(-c2csc(-c3cccc(F)c3)n2)c2cccnc21 | -62.7% [100 µM] (active) | -14.4% [100 µM] (active) | -22% [100 µM] (active) | -69.2% [100 µM] (active) | -59.6% [100 µM] (active) | -59.6% [100 µM] (active) | -27.6% [100 µM] (active) | 1% [100 µM] (active) | -81.6% [100 µM] (active) | -66.5% [100 µM] (active)
COc1ccc(N=Nc2ccc(O)c(=O)cc2)cc1 | 2.37% (active) | 4.29% (active) | 25.2% | 19.1% | 2.64% (active) | 19.4% | 0.606% (active) | 5.6% (active) | 19.5% | 26.3%
Cc1occc1-c1n[nH]c(=S)n1N1C(=O)CSC1=S | 102% | 98.7% | 99.4% | 104% | 104% | 103% | 89.3% | 103% | 100% | 111%
O=C(NC(CSSCC(NC(=O)c1ccccc1)C(=O)O)C(=O)O)c1ccccc1 (stereo not given) | 101% | 98.7% | 103% | 95.6% | 107% | 88.3% | 92.4% | 104% | 105% | 114%
c1csc(-c2c3ccc(=[N+]4CCCCC4)cc-3oc3cc(N4CCCCC4)ccc23)c1 | -71.3% (active) | -81.7% (active) | -78.5% (active) | -60.6% (active) | -57.3% (active) | -64.7% (active) | -70% (active) | -56.2% (active) | -92.5% (active) | -61.5% (active)
